# Experimental data as given in the supplement of paper PMC5662767.
# Where a name gives a salt, the structure may show the parent alone.
# Test system: Drosophila S2 cl14 SmoIP sensor cells
# Assay: normalized SmoIP GFP fluorescence (untreated unstimulated = 0%, untreated Hh-stimulated = 100%); higher = more Smo activation sensor fluorescence
# Details: stimulation: mock conditioned medium (-Hh); compound concentration: 2 uM; 24 h
# 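Further: flow cytometry read-out as median GFP intensity of gated cells, compounds added 30 min before Hh-conditioned or mock medium, mock-treated cells serving as unstimulated baseline.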
row,Structure (SMILES),normalized SmoIP GFP fluorescence [%]
1,Cc1nc(N)sc1-c1ccnc(Nc2ccc(N3CCOCC3)cc2)n1,94.3
2,COc1ccc(-c2nc(N3CCOCC3)c3sc(CN(C)c4ncc(C(=O)NO)cn4)cc3n2)cn1 [cudc-907],82.3
3,CC(C)CCNC(=O)C(CC(C)C)NC(=O)C1OC1C(=O)O (configuration not stated) [loxistatin-acid-e-64c],34.9
4,Cc1cc(NC(=O)Nc2ccc(N(C)C)cc2)c2cc(F)cc(F)c2n1,24.9
5,NC(=S)N/N=C/c1ncccc1N [triapine],-3.71
6,CCc1cc(Nc2nccc(-c3c(-c4ccc(OC)c(C(=O)Nc5c(F)cccc5F)c4)nc4ccccn34)n2)c(OC)cc1N1CCC(N2CCN(S(C)(=O)=O)CC2)CC1,25.3
7,CCOC(=O)Nc1cc(-c2ccc(C)c(NS(C)(=O)=O)c2)nn2c(C)nnc12 [bromosporine],49.9
8,Cc1ccc(-n2nc(C(C)(C)C)cc2NC(=O)Nc2ccc(OCCN3CCOCC3)c3ccccc23)cc1 [BIRB-796-(Doramapimod)],72.2
9,C[C@]12CCC3=C4CCC(=O)C=C4CC[C@H]3[C@@H]1CC[C@@]2(O)CC#N [Dienogest],10.2
10,O=c1cc(-c2cccc3c2Sc2ccccc2S3)oc(N2CCOCC2)c1,2.43
11,C=CC(=O)Nc1cccc(Oc2nc(Nc3ccc(N4CCN(C)CC4)cc3)ncc2Cl)c1,11
12,N#C/C(=C\c1ccc(O)c(O)c1)C(=O)NCc1ccccc1,9.54
13,Cc1[nH]c2ccccc2c1CCNCc1ccc(/C=C/C(=O)NO)cc1,81.3
14,N=C(N)Nc1ccc(C(=O)Oc2ccc3cc(C(=N)N)ccc3c2)cc1 [Nafamostat-mesylate],16.2
15,Clc1ccc(C2(c3ccc(-c4cn[nH]c4)cc3)CCNCC2)cc1,17.1
16,C[C@H](NCc1ccc(OCc2cccc(F)c2)cc1)C(N)=O [Safinamide-mesilate],4.04
17,CN(C)CCc1c[nH]c2ccc(Cn3cncn3)cc12 [Rizatriptan-Benzoate(Maxalt)],-0.265
18,COc1ccc(S(=O)(=O)N(C(C)=O)c2ccccc2/C=C/c2cc[n+]([O-])cc2)cc1,1.03
19,Cc1cn([C@H]2C=C[C@@H](CO)O2)c(=O)[nH]c1=O [Stavudine],-2.1

row,Structure (SMILES),normalized SmoIP GFP fluorescence [%]
1,CS(=O)(=O)c1ccc(C(=O)Nc2ccc(Cl)c(-c3ccccn3)c2)c(Cl)c1,36.8
2,C=CC[N+]1([C@H]2C[C@H]3[C@@H]4CC[C@H]5C[C@H](O)[C@@H](N6CCOCC6)C[C@]5(C)[C@H]4CC[C@]3(C)[C@H]2OC(C)=O)CCCC1 [Rocuronium-bromide],10.2
3,C=C1C(=O)O[C@@H]2/C=C(\C)CC/C=C(\C)CC[C@@H]12 [Costunolide],27.4
4,COCCCC/C(=N\OCCN)c1ccc(C(F)(F)F)cc1 [Fluvoxamine-maleate],11
5,C[C@]12CC[C@@H]3c4ccc(O)cc4C[C@@H](CCCCCCCCC[S+]([O-])CCCC(F)(F)C(F)(F)F)[C@H]3[C@@H]1CC[C@@H]2O (some centres not stated) [Fulvestrant],12.4
6,C[C@]12C=CC(=O)N[C@@H]1CC[C@@H]1[C@@H]2CC[C@]2(C)[C@@H](C(=O)Nc3cc(C(F)(F)F)ccc3C(F)(F)F)CC[C@@H]12 [Dutasteride],4.26
7,Oc1nc(-c2ccc(C(F)(F)F)cc2)nc2c1CSCC2,5.66
8,COc1cc2/c(=N/c3ccc(Br)cc3F)nc[nH]c2cc1OCC1CCN(C)CC1 [Vandetanib],60.9
9,NC(=O)Nc1cc(-c2cccc(F)c2)sc1C(=O)N[C@H]1CCCNC1,45
10,COC(=O)Nc1ccc(-c2nc(N3CCOCC3)c3cnn(C4CCN(C(=O)OC)CC4)c3n2)cc1,-12.5
11,CCOc1cc(CC(=O)N[C@@H](CC(C)C)c2ccccc2N2CCCCC2)ccc1C(=O)O [Repaglinide],6.52
12,CCOc1ccn(-c2ccc(F)cc2)c(=O)c1C(=O)Nc1ccc(Oc2ccnc(N)c2Cl)c(F)c1,-5.22
13,COc1ccccc1OCC(O)CN1CCN(CC(=O)Nc2c(C)cccc2C)CC1 (configuration not stated) [Ranolazine-dihydrochloride],2.97
14,COc1nc(C)cnc1NS(=O)(=O)c1cccnc1-c1ccc(-c2nnco2)cc1 [Zibotentan(ZD4054)],-1.13
15,O=C(NOC[C@H](O)CO)c1ccc(F)c(F)c1Nc1ccc(I)cc1F,77.1
16,O=C(/C=C/c1ccc(CN(CCO)CCc2c[nH]c3ccccc23)cc1)NO,79.7
17,CN1CCN(CCOc2cc(OC3CCOCC3)c3c(Nc4c(Cl)ccc5c4OCO5)ncnc3c2)CC1,10.4
18,O=C(Nc1c[nH]nc1-c1nc2ccc(CN3CCOCC3)cc2[nH]1)NC1CC1,94.8
